# Mito fusion yeast – inhibitors of mitochondrial division or activators of mitochondrial fusion | AID 485298 | Potency, µM (doses to about 46.1 µM), for the others: top-dose growth rescue (activation), most hits filed as activators | S. cerevisiae fusion-defective mutant growth rescue, CellTiterGlo 48 h | 0.23% of 320,000 active; also: % of control where 0% means no effect; nearly all actives have a fitted effect of over 45% in size
#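 Compounds are tested for their ability to restore growth of mitochondrial fusion-defective yeast strains at non-permissive 37C in YPEG medium over 48 hours. Viability is quantified by luciferase luminescence.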
# aSyn rescue – alpha-synuclein toxicity inhibition in yeast. Yeast expressing alpha-synuclein, growth rescue, BacTiter-Glo, 24 h. Potency, µM (top dose mostly 46.1 µM), without a hit: at the top dose growth rescue (activation), hits mostly activators. 0.14% of 370,000 active. AID 652106; also: % of control where 0% means no effect; nearly all actives have a fitted effect of over 65% in size
#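 Screening used galactose-induced yeast with toxic alpha-synuclein levels, exposed to compound for 24 hr at 30 deg C. Cell growth, read with BacTiter-Glo luminescence, gave the measured signal.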
# FUS suppressor – suppressors of FUS proteinopathy in yeast; S. cerevisiae FUS-expressing, growth rescue, OD600, 24 h; Potency, µM (titrated, usually from 76.6 µM), most hits filed as activators; 0.24% of 390,000 active;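 also: plate controls were DMSO vehicle for no effect and reference control for full effect; nearly all actives have a fitted effect of over 55% in size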
#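 Galactose (2%) drives FUS expression in yeast precultured in raffinose; seeding density OD 0.005. Test compounds incubated 24hr at 30C and 99% humidity before absorbance at 600 nm was measured.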
# TDP-43 yeast inh – TDP-43 toxicity inhibition in yeast; TDP-43 expressing yeast growth rescue, BacTiter-Glo, 24 h; Potency, µM (series often up to 46.1 µM), without a hit: top-dose growth rescue (activation), usual class: activators; 1.8% of 410,000 active; AID 652104; also: % of control where 0% means no effect; nearly all actives have a fitted effect of over 50% in size
#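 In this qHTS, compounds that restore growth of yeast expressing TDP-43 appear as activators. Cells (OD600=0.02, galactose medium, raffinose-pregrown) are incubated with compound 24 hr at 30 deg C and growth is quantified by BacTiter-Glo.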
# Abeta rescue – restores growth of yeast expressing A-beta42 peptide; yeast expressing A-beta42, growth rescue, OD600, 48 h; response scale: 0% DMSO, 100% iron-clioquinol control; Potency, µM (series often up to 46.1 µM), usual class: activators; 0.063% of 410,000 active; AID 1347071; also: nearly all actives have a fitted effect of over 55% in size
#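 Growth rescue measured by 600 nm absorbance after 48 h yeast culture at 30 C with compound. Values normalized between DMSO and an equimolar ferric chloride plus clioquinol control.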
# The depositor's hits bear a star; i = inactive; ? = inconclusive; . = no result shown; [ ] = remark or other dose. Compounds with a hit are over-represented: about 2.2% of the library has one in this group of screens. Calls follow the shape of the dose curve; as a rule, active = well fitted curve in the direction sought with a large enough effect; inconclusive = small, poorly fitted or top-dose-only effect, or another doubt; inactive = no such curve, though single readings can be large; an effect the other way counts as inactive or inconclusive. Potency is read from the fitted curve at half-maximal effect.
SMILES,Mito fusion yeast,aSyn rescue,FUS suppressor,TDP-43 yeast inh,Abeta rescue
C[C@H]1NC(=O)[C@@]2(C)[C@H](c3ccccc3)[C@H]3COc4ccccc4[C@@H]3N2C1=O,.,0.0%,i,10.1%,i
CC(=O)c1ccc(NC(=O)c2c(C)nn(-c3ccccc3)c2Cl)cc1,2.0%,8.0%,i,11.2µM*,i
Cc1ccc(-c2nc3ccc(Cl)cn3c2Cc2cccc(F)c2)cc1,.,?,i,14.1µM*,i
CC1(C)CN(c2ccc(Br)cc2)C(=O)[C@H]1CC(=O)Nc1ccccc1,.,11.7%,i,17.8µM*,i
CCN(CC)C(=S)SCC(=O)Nc1cccc(C(F)(F)F)c1,.,10.7%,i,12.6µM*,i
CCC(C)Nc1nc(N)c([N+](=O)[O-])c(NCc2ccccc2)n1 (stereo not given),29.0%,0.1%,i,17.8µM*,i
c1ccc2c(c1)ccc1ccccc12,.,-2.6%,i,-0.1%,i
COc1cccc(N2CCN(C(=O)c3cc4c(OC)c(OC)c(OC)cc4[nH]3)CC2)c1,-7.5%,-8.8%,i,19.9%,i
CC(C)(C)OC(=O)N[C@@H](Cc1ccccc1)c1nnc(S(=O)(=O)Cc2cccc(F)c2)o1,3.2%,-7.8%,i,5.01µM*,i
O=[N+]([O-])c1cccc(NC(=S)N2CCc3ccccc32)c1,-1.5%,2.3%,i,12.6µM*,?
CCCCCCCNC(=O)C1(CC2CC(c3ccc(Cl)cc3)=NO2)CCN(C(=O)CCCCCBr)CC1 (stereo not given),-1.8%,-5.5%,31.6µM*,-3.2%,i
COc1ccc(S(=O)(=O)Nc2c(C(=O)O)[nH]c3ccccc23)cc1,2.9%,-0.7%,i,0.8%,i
CC(=O)Nc1ccc(C(=O)OCCCOC(=O)c2ccc(NC(C)=O)cc2)cc1,-0.3%,3.5%,i,4.4%,i
Cc1ccc2nc(NC(=O)CSc3nccn3Cc3ccc(F)cc3)sc2c1,.,?,i,22.4µM*,?
CC(C)(C)OC(=O)N1CCC(C(=O)N[C@H](C(=O)O)c2ccccc2)(c2ccccc2)CC1,15.4%,-2.9%,i,-4.3%,i
COC(=O)c1c(NC(=O)C2C3C=CC(CC3)C2C(=O)O)sc(C)c1C (stereo not given),25.7%,4.2%,.,0.0%,i
Brc1ccc(-c2csc(-c3c[nH]c4ccccc34)n2)cc1,-0.2%,-17.1%,i,10.0%,i[9.22 µM]
CCCCNC(=O)c1cccc(-n2c(C)nc3cccnc32)c1,.,.,i,16.7%,i
CC(=O)C1=CCC(c2ccc(C)cc2)N(S(=O)(=O)c2ccc(C)cc2)C1 (stereo not given),.,8.9%,i,18.6%,i
C=CCN(C(=O)c1oc2c(Cl)cc(C)cc2c1C)C1CCS(=O)(=O)C1 (stereo not given),5.0%,-1.4%,?,22.0%,i
Cc1cc(NCc2ccccn2)n2nc(C)c(-c3ccc(Cl)cc3)c2n1,8.4%,3.5%,i,7.08µM*,i
Cc1cccc(-n2c(C)nc3cc(C(=O)NCCN4CCOCC4)ccc32)c1,.,4.6%,i,13.9%,i
Clc1ccc(CNc2ncnc3onc(-c4ccc(Cl)cc4)c23)cc1,.,.,?,12.6µM*,i
CCCc1cc(-c2n[nH]c(=S)n2CC)cs1,0.1%,-8.7%,i,35.5µM*,i
COc1cc2c(cc1OC)-c1cc(=Nc3c(C)cc(C)cc3C)n(C)c(=O)n1CC2,18.4µM*,-6.8%,.,.,.
SMILES,Mito fusion yeast,aSyn rescue,FUS suppressor,TDP-43 yeast inh,Abeta rescue
O=C(COC(=O)c1ccc(-n2cnnn2)cc1)Nc1cc(Cl)ccc1F,-4.6%,0.2%,i,6.1%,i
COc1ccc(N2CCN(C(=O)COCc3cc(-c4ccc5c(c4)OCO5)on3)CC2)cc1,6.7%,0.1%,i,-14.0%,i
COc1ccccc1NC(=S)NCCc1ccc(Cl)cc1,-1.2%,6.0%,i,15.8µM*,i
COc1cc(Cl)ccc1OCc1cc(C(=O)NCc2cc(C(C)C)no2)no1,4.3%,11.8%,.,11.2µM*,i
COc1cccc(-c2csc(N3CCN(C(=O)Nc4ccc(F)cc4)CC3)n2)c1,?,-3.8%,12.6µM*,17.8µM*,i
CCOCCn1c(=NC(=O)CSCC(=O)Nc2cc(C)on2)sc2cc(OC)ccc21,1.1%,-0.1%,i,19.7%,i
CCOc1cc(-c2noc(N)c2C(=O)OC)cc(OCC)c1OCC,3.3%,-11.2%,.,9.7%,i

# High-throughput results as filed in PubChem BioAssay.
